The values below come from PubChem BioAssay.

The test relates to Human papillomavirus type 1a E7 protein (residues 1-88). In words: HPV1a E7 small-molecule binders, primary screen, biochemical, small-molecule microarray, residues 1-88, 635 nm (AID 1129). The note with it: small-molecule microarray binding, fluorescence 635 nm; higher = more signal.
`CN(C)C(=O)[C@@]1(Cc2ccccc2)COC(c2ccc(OCCCO)cc2)=N1`: the composite z-score stood at 0.672.

For `CO[C@H]1O[C@H](CO)[C@@H](OC(=O)CCc2ccccc2)[C@H](OC(=O)c2cc3ccccc3[nH]2)[C@H]1OC(=O)c1cc2ccccc2[nH]1`, the composite z-score worked out at 1.01.

`CN1C(=O)C2C=CC(C(O)c3cc(C(F)(F)F)cc(C(F)(F)F)c3)N(Nc3ccccc3)C2C1=O` (configuration not stated): the composite z-score was 0.737.

`COCCOC(=O)N1C(=O)[C@@]2(c3cc(C#CCCO)ccc31)[C@H](C(N)=O)[C@H]1C(=O)O[C@H](c3ccccc3)[C@H](c3ccccc3)N1[C@@H]2c1ccc(OCCO)cc1` showed a composite z-score of 1.19.

Molecule `COCCOC(=O)N1C(=O)[C@@]2(c3cc(C#Cc4ccc(OC)cc4)ccc31)[C@H](C(=O)NC[C@H](O)c1ccccc1)[C@H]1C(=O)O[C@H](c3ccccc3)[C@H](c3ccccc3)N1[C@@H]2c1ccc(OCCO)cc1` yielded a composite z-score of 1.2.

Molecule `COCCOC(=O)N1C(=O)[C@@]2(c3cc(C#CCNC(N)=O)ccc31)[C@H](c1ccc(OCCO)cc1)N1[C@H](c3ccccc3)[C@H](c3ccccc3)OC(=O)[C@H]1[C@@H]2C(N)=O` returned a composite z-score of 1.14.

Regarding `CC(=O)NCCCC[C@@H]1NC(=O)[C@H]2C[C@@H](C(=O)NCCCCCNC(=O)CS)[C@@H](c3cccc(OCCO)c3)N2C1=O`, the composite z-score stood at 0.616.

In the case of `O=C1O[C@H](c2ccccc2)[C@H](c2ccccc2)N2[C@H]1[C@@H](C(=O)N1CCCCCCC1)[C@]1(C(=O)Nc3ccc(C#CC4(O)CCCCCC4)cc31)[C@H]2c1ccccc1OCCO`, the composite z-score came to 1.35.

Molecule `COCCCNC(=O)[C@@]1(c2ccc([N+](=O)[O-])cc2)CC(=O)N(CC23CC4CC(CC(C4)C2)C3)[C@@H]1c1ccc(CO)cc1I` gave a composite z-score of 0.892.

Regarding `COc1ccc(C#Cc2ccc3c(c2)[C@]2(C(=O)N3)[C@H](C(=O)N3CCCCCCC3)[C@H]3C(=O)O[C@H](c4ccccc4)[C@H](c4ccccc4)N3[C@@H]2c2ccc(O)cc2)cc1`, the composite z-score came out at 1.21.

On to `C=C(/C(=C/C[C@H](OC(=O)c1ccncc1)c1cccc(OCCO)c1)c1cnc2ccccc2c1)C(C)C`, for which the composite z-score came to 0.952.

For the molecule `CCCCCCCCCCC(O)C1C=CC2C(=O)N(C)C(=O)C2N1Nc1cc(OC)c(OC)c(OC)c1` (configuration not stated), the composite z-score came to 0.242.

The molecule `Nc1cc(Br)ccc1C(=O)O` registered a composite z-score of 0.319.

In turn, `CN(C)C(=O)[C@]1(CCS(=O)(=O)c2ccccc2)N=C(c2ccc(OCCCO)cc2)O[C@@H]1c1ccccc1` registered a composite z-score of 1.26.

As for `O=C1N(CCS(=O)(=O)c2ccccc2)Cc2ccccc2[C@@H]2OC(c3ccc(OCCCO)cc3)=N[C@]12CCS(=O)(=O)c1ccccc1`, the composite z-score came out at 1.27.

As to `COc1ccc([Si](C)(C)[C@H]2[C@H](CC(=O)N3Cc4ccccc4C[C@H]3CO)O[C@@]3(C(=O)N(Cc4ccc(N5C(=O)c6cccc7cccc5c67)cc4)c4ccccc43)[C@@H]2C)cc1`, the composite z-score amounted to 1.15.

`COCC1=C2[C@@H](CCc3ccccc3)OB(O)C[C@@H]2[C@@H]2C(=O)N(C)C(=O)[C@@H]2C1` yielded a composite z-score of 0.003.

In the case of `CC(C)OC(=O)CC(=O)CC(O)c1ccc([N+](=O)[O-])cc1` (configuration not stated), the composite z-score is 0.304.

Turning to `CC(C)C(=C=CC[C@@H](O)c1cccc(OCCO)c1)C[C@@H](O)c1ccccn1`, the composite z-score was -0.0234.

In turn, `C=CCC(OC(C)=O)[C@@H]1[C@@H](N(Cc2cccc3ccccc23)C(=O)c2cccc3ccccc23)c2cc(OCCCO)ccc2N1C(=O)c1ccc2ccccc2c1` (some centres not stated) came in with a composite z-score of 0.18.

For `CC(=O)N1CC(C(O)C2C=CC3C(=O)NC(=O)C3N2Nc2ccc(Cl)cc2Cl)c2ccccc21` (configuration not stated), the composite z-score stood at 1.15.

As to `COC(=O)[C@@]1(Cc2ccc(F)cc2)[C@H]2c3cc(C(=O)N(C)C)n(Cc4c(CO)[nH]cc(C)c4=O)c3C[C@H]2CN1C(=O)c1ccccc1`, the composite z-score was found to be 0.453.

`CC(C)[C@H]1NC(=O)[C@@]23C(=O)N[C@@H](Cc4ccccc4)C2[C@H](C)[C@@]2(C)O[C@H]2C3/C=C/CCC/C=C/CNC(=O)[C@H](Cc2ccccc2)NC1=O` (some centres not stated) gave a composite z-score of 0.369.

`CCOC(=O)C[C@H]1[C@H](OC(=O)c2ccccc2-c2ccccc2)[C@@H](NC(=O)c2ccccc2)c2cc(OCCCO)ccc2N1C(=O)c1ccccc1` showed a composite z-score of 0.558.

Regarding `COC(=O)[C@@]1(Cc2ccccc2CN=[N+]=[N-])N=C(c2ccc(OCCCO)cc2)O[C@H]1c1ccccc1`, the composite z-score stood at 0.942.

`C=C(COC)C(=O)CC[C@@H](OC(=O)c1cccnc1)c1ccccc1OCCO` returned a composite z-score of 0.284.

On to `CC1CC/C=C\[C@H]2OC34C=CCN(CCN5CCOCC5)C(=O)[C@H]3N(C(C)CO)C(=O)[C@@H]4C2C(=O)O1` (some centres not stated), for which the composite z-score is -1.04.
